Reference: PMC7862700, “An all-to-all approach to the identification of sequence-specific readers for epigenetic DNA modifications on cytosine”

How the values were obtained:
Assay in all cases: DAPPL (digital affinity profiling via proximity ligation, sequencing); 10 mM Tris-HCl pH 7.5, 50 mM NaCl, 1 mM DTT, 4% glycerol, room temperature, 30 min; GST-TFs on glutathione beads, 16-mer random dsDNA library, 0.1% formaldehyde crosslink after washing; high values mean tight binding
FLI1 = biological target: T1, FLI1 (Homo sapiens, UniProt Q01543 1-452); settings: protein: recombinant; tags: N-terminal GST; dsDNA, one strand shown
T1 sequence: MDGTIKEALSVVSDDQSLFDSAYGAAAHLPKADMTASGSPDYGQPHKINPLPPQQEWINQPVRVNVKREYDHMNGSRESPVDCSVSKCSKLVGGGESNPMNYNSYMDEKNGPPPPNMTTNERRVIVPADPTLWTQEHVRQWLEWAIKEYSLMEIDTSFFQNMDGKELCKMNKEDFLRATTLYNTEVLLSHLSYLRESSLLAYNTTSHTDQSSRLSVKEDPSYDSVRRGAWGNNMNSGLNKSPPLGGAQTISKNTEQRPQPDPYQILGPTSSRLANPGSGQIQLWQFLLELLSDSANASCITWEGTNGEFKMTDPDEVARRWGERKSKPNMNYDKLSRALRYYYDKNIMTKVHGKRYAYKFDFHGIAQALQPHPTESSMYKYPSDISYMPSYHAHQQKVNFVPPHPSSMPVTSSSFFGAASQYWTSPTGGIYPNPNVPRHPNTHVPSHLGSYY
How it was run: (§1)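 Pools of DNA-barcoded human transcription factors, expressed in yeast as GST fusions on glutathione beads and combined with a tag-only sample, were incubated with 200 nmole of a 16-mer random double-stranded DNA library. Incubation took 30 min at room temperature in Tris/NaCl/DTT/glycerol buffer and was followed by washing, 0.1% formaldehyde crosslinking, proximity ligation (BsaI/T4 ligase, 1 h, 37 °C), PCR amplification and sequencing on an Illumina NextSeq500. Binding signal is the ratio of a hexamer's read frequency for a factor to its frequency for the tag-only sample.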

ELK1 = biological target: T2, ELK1 (Homo sapiens, UniProt P19419 1-428); settings: protein: recombinant; tags: N-terminal GST; dsDNA, one strand shown
T2 sequence: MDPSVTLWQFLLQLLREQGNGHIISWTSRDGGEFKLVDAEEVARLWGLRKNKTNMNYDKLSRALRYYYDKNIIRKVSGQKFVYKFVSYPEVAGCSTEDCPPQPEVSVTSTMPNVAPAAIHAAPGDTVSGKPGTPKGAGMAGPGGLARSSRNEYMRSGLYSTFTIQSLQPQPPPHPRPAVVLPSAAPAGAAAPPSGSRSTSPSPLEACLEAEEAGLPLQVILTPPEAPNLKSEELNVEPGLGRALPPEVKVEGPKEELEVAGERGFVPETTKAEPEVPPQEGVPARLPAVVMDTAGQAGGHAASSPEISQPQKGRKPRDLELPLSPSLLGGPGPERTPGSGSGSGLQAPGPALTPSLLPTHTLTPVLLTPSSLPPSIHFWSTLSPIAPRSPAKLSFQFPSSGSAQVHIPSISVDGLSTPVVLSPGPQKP
How it was run: as §1

GABPA = biological target: T3, GABPA (Homo sapiens, UniProt Q06546 1-454); settings: protein: recombinant; tags: N-terminal GST; dsDNA, one strand shown
T3 sequence: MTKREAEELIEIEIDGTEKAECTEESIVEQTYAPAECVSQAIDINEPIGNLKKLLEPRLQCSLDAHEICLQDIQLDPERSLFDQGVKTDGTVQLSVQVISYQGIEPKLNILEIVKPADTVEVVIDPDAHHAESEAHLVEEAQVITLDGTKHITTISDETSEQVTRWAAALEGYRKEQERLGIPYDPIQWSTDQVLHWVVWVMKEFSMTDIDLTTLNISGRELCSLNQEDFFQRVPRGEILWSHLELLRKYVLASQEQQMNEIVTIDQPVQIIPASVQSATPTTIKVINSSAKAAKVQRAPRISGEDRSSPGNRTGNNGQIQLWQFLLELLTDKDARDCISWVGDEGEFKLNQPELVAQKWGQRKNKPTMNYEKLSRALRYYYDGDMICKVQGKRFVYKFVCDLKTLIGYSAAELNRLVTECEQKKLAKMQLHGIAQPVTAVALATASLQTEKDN
How it was run: as §1

ERG = biological target: T4, ERG (Homo sapiens, UniProt P11308 1-479); settings: protein: recombinant; tags: N-terminal GST; dsDNA, one strand shown
T4 sequence: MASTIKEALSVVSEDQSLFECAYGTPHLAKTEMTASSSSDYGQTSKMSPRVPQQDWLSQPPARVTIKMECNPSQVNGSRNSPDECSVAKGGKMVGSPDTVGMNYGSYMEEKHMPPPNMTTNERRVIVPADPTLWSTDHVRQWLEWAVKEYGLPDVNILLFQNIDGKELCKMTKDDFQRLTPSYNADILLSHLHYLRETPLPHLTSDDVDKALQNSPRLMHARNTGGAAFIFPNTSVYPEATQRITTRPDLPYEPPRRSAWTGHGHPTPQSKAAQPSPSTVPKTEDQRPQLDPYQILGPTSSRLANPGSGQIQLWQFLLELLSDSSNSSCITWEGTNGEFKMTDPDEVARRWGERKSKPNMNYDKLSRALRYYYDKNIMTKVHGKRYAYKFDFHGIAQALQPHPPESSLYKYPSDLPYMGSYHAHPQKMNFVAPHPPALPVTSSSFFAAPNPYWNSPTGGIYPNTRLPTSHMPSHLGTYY
How it was run: as §1

ELF1 = ELF1 (Homo sapiens, UniProt P32519 1-619); settings: protein: recombinant; tags: N-terminal GST; dsDNA, one strand shown
Chain of ELF1 (P32519 whole entry): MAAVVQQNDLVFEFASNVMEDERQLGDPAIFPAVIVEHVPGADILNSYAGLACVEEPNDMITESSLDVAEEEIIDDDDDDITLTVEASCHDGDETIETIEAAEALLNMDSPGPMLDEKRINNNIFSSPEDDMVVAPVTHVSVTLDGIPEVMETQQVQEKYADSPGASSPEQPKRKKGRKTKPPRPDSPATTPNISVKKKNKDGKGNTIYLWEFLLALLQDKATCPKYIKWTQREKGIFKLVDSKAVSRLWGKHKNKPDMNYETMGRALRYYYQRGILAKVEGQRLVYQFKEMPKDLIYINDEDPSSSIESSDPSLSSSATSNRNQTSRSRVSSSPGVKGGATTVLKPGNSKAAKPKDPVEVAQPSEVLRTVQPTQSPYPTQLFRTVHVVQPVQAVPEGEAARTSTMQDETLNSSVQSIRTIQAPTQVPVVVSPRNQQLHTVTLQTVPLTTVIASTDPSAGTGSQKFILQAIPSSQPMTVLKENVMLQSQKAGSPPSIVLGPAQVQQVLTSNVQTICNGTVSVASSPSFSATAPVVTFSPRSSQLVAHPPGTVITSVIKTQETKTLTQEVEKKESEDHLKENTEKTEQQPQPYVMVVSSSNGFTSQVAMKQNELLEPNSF
How it was run: as §1

EHF = biological target: T5, EHF (Homo sapiens, UniProt Q9NZC4 1-300); settings: protein: recombinant; tags: N-terminal GST; dsDNA, one strand shown
T5 sequence: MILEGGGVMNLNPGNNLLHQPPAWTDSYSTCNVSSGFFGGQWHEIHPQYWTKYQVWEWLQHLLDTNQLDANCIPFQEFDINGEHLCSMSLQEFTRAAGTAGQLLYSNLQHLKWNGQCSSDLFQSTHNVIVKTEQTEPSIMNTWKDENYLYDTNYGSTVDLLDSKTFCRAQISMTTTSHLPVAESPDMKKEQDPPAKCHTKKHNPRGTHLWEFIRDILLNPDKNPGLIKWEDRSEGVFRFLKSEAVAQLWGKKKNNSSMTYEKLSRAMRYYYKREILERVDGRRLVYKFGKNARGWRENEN
How it was run: as §1

SPI1 = SPI1 (Homo sapiens, UniProt P17947 1-270); settings: protein: recombinant; tags: N-terminal GST; dsDNA, one strand shown
How it was run: as §1

SPIB = SPIB (Homo sapiens, UniProt Q01892 1-262); settings: protein: recombinant; tags: N-terminal GST; dsDNA, one strand shown
Chain of SPIB (Q01892 whole entry): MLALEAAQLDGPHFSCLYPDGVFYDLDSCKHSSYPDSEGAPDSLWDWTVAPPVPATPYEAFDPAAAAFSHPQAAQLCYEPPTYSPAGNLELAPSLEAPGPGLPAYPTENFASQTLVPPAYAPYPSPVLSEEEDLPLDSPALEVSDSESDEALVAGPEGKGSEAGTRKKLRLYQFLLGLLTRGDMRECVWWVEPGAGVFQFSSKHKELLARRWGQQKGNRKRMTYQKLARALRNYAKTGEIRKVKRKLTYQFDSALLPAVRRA
How it was run: as §1

ELK3 = biological target: T6, ELK3 (Homo sapiens, UniProt P41970 1-407); settings: protein: recombinant; tags: N-terminal GST; dsDNA, one strand shown
T6 sequence: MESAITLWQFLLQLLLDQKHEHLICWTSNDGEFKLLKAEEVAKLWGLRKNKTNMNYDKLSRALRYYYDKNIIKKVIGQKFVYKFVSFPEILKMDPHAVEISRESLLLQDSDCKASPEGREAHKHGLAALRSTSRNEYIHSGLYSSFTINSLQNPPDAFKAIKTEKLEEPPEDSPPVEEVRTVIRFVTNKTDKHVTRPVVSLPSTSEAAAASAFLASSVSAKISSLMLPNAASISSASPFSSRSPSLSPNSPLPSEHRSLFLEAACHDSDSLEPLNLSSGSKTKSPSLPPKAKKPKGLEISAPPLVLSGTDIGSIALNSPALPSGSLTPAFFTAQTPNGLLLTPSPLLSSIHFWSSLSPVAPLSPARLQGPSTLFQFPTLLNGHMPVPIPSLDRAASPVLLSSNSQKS
How it was run: as §1

FEV = biological target: T7, FEV (Homo sapiens, UniProt Q99581 1-238); settings: protein: recombinant; tags: N-terminal GST; dsDNA, one strand shown
T7 sequence: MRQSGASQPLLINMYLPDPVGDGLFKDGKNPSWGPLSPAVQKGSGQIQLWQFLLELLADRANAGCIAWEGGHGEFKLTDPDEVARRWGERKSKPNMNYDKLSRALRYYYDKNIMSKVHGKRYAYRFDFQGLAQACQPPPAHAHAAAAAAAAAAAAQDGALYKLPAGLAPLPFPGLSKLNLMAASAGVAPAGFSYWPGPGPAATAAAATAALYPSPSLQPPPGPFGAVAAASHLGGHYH
How it was run: as §1

ETV5 = ETV5 (Homo sapiens, UniProt P41161 1-510); settings: protein: recombinant; tags: N-terminal GST; dsDNA, one strand shown
Chain of ETV5 (P41161 whole entry): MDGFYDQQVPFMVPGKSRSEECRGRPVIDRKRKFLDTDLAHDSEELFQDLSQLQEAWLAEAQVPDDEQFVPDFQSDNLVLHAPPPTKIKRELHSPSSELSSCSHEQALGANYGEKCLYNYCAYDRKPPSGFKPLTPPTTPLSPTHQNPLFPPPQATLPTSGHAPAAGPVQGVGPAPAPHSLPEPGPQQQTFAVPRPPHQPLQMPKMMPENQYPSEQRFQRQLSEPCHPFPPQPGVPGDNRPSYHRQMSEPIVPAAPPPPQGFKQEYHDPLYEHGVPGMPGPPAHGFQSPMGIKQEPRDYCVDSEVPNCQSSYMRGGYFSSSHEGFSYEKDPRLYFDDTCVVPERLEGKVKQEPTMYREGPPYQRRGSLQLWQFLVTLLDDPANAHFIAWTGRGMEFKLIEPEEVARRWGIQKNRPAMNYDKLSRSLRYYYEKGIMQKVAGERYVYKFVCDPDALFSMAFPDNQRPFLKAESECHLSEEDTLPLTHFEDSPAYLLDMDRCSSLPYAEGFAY
How it was run: as §1

HSF1 = HSF1 (Homo sapiens, UniProt Q00613 1-529); settings: protein: recombinant; tags: N-terminal GST; chain copies: 3; dsDNA, one strand shown
Chain of HSF1 (Q00613 whole entry): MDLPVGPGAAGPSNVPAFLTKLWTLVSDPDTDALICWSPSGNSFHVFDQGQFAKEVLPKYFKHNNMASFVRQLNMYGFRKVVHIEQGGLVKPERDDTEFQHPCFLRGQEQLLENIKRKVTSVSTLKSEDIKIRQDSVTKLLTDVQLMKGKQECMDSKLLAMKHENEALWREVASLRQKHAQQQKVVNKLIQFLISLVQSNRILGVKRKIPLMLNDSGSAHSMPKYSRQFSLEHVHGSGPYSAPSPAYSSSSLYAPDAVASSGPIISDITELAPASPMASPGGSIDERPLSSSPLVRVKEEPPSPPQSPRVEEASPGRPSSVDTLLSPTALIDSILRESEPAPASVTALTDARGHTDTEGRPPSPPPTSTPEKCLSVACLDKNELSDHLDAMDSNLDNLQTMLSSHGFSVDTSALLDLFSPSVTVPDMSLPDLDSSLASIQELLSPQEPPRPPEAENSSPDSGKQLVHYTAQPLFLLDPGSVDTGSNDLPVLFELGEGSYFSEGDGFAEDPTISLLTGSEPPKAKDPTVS
How it was run: as §1

SPIC = biological target: T8, SPIC (Homo sapiens, UniProt Q8N5J4 1-248); settings: protein: recombinant; tags: N-terminal GST; dsDNA, one strand shown
T8 sequence: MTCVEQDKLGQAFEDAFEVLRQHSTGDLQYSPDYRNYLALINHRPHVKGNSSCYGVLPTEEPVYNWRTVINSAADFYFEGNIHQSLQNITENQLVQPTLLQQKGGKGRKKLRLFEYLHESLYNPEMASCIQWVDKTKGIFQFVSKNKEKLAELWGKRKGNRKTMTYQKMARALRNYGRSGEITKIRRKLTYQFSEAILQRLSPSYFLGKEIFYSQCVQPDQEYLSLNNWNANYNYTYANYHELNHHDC
How it was run: as §1

ELF4 = ELF4 (Homo sapiens, UniProt Q99607 1-663); settings: protein: recombinant; tags: N-terminal GST; dsDNA, one strand shown
Chain of ELF4 (Q99607 whole entry): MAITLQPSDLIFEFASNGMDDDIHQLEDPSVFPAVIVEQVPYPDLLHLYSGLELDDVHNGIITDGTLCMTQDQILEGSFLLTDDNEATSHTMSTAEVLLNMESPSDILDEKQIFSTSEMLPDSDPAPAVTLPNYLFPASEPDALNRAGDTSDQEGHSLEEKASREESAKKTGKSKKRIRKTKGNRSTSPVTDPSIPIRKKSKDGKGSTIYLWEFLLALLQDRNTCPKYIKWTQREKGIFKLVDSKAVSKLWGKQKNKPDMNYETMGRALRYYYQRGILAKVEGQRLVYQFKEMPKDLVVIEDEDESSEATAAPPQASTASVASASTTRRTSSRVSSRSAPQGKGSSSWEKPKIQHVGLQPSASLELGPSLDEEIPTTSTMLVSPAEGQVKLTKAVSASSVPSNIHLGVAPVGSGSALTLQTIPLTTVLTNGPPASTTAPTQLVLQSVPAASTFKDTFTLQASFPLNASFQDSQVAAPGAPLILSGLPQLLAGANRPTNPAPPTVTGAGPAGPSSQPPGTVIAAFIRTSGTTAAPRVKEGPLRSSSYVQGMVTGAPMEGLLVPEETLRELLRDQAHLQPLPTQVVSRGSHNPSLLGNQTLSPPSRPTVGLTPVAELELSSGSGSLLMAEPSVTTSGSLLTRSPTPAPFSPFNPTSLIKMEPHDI
How it was run: as §1

ELK4 = biological target: T9, ELK4 (Homo sapiens, UniProt P28324-2 1-405); settings: protein: recombinant; tags: N-terminal GST; dsDNA, one strand shown
T9 sequence: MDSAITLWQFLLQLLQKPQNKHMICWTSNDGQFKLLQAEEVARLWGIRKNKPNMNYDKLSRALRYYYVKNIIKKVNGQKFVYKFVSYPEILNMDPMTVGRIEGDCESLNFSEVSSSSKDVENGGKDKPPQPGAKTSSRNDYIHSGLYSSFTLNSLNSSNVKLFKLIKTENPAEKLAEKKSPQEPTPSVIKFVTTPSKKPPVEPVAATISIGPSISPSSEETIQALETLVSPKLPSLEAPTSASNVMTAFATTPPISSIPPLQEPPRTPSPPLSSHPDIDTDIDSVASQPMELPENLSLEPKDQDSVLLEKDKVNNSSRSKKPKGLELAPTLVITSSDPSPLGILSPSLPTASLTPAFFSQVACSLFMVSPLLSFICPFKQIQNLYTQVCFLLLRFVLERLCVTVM
How it was run: as §1

ETV2 = biological target: T10, ETV2 (Homo sapiens, UniProt O00321 1-342); settings: protein: recombinant; tags: N-terminal GST; dsDNA, one strand shown
T10 sequence: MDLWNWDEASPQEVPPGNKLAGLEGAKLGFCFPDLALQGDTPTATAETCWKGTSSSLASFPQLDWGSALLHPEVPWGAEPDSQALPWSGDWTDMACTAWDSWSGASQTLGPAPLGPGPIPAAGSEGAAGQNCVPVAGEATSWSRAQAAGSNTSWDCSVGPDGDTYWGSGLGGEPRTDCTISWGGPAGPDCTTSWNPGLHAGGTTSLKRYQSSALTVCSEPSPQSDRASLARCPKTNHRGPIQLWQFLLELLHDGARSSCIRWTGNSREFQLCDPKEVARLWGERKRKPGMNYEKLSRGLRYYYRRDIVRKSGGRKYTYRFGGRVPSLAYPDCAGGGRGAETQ
How it was run: as §1

ELF3 = biological target: T11, ELF3 (Homo sapiens, UniProt P78545 1-371); settings: protein: recombinant; tags: N-terminal GST; dsDNA, one strand shown
T11 sequence: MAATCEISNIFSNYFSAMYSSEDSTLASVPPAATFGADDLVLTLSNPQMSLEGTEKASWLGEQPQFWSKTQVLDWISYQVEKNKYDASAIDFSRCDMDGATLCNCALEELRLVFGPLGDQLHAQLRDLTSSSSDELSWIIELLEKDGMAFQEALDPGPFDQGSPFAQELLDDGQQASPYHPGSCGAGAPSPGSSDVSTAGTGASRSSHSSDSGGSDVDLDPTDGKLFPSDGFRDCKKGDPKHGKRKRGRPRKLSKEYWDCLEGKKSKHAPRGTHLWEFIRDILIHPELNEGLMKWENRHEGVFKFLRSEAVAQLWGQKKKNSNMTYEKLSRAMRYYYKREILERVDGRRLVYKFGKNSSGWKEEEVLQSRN
How it was run: as §1

CRX = CRX (Homo sapiens, UniProt O43186 1-299); settings: protein: recombinant; tags: N-terminal GST; dsDNA, one strand shown
Chain of CRX (O43186 whole entry): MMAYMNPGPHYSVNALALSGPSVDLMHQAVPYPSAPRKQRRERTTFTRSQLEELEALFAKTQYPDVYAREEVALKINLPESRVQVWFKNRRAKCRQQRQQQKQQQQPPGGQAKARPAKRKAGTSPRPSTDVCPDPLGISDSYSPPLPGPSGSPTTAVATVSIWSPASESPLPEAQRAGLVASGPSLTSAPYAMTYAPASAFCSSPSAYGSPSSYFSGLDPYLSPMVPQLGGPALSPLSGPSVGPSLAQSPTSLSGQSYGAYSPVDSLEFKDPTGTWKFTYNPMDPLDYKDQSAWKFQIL
How it was run: as §1

ETV1 = ETV1 (Homo sapiens, UniProt P50549 1-477); settings: protein: recombinant; tags: N-terminal GST; dsDNA, one strand shown
Chain of ETV1 (P50549 whole entry): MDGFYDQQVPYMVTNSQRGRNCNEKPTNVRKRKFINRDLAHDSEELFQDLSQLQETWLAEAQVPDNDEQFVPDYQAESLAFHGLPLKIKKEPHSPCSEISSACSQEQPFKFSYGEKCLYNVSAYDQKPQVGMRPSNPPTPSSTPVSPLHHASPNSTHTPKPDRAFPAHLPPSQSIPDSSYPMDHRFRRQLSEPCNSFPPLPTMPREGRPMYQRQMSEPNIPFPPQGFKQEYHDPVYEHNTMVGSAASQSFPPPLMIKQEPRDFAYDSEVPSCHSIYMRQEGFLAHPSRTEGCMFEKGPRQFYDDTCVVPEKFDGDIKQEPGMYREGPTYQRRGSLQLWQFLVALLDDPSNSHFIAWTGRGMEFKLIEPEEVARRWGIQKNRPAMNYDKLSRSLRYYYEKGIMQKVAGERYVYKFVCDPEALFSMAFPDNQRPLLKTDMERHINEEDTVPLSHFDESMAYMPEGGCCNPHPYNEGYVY
How it was run: as §1

With CACGCT the binding signal (FLI1) was 1.42 fold enrichment (6-mer frequency, TF over GST control), the binding signal (ELK1) was 1.36 fold enrichment (6-mer frequency, TF over GST control) and the binding signal (GABPA) was 1.36 fold enrichment (6-mer frequency, TF over GST control). The binding signal (ERG) was 1.4 fold enrichment (6-mer frequency, TF over GST control), the binding signal (ELF1) was 1.34 fold enrichment (6-mer frequency, TF over GST control) and the binding signal (EHF) was 1.44 fold enrichment (6-mer frequency, TF over GST control). For the same sequence, the binding signal (SPI1) was 1.33 fold enrichment (6-mer frequency, TF over GST control), the binding signal (SPIB) was 1.37 fold enrichment (6-mer frequency, TF over GST control) and the binding signal (ELK3) was 1.35 fold enrichment (6-mer frequency, TF over GST control). For the same sequence, the binding signal (FEV) was 1.32 fold enrichment (6-mer frequency, TF over GST control), the binding signal (ETV5) was 1.34 fold enrichment (6-mer frequency, TF over GST control) and the binding signal (HSF1) was 1.19 fold enrichment (6-mer frequency, TF over GST control). The binding signal (SPIC) was 1.23 fold enrichment (6-mer frequency, TF over GST control), the binding signal (ELF4) was 1.43 fold enrichment (6-mer frequency, TF over GST control) and the binding signal (ELK4) was 1.36 fold enrichment (6-mer frequency, TF over GST control). The binding signal (ETV2) was 1.27 fold enrichment (6-mer frequency, TF over GST control), the binding signal (ELF3) was 1.4 fold enrichment (6-mer frequency, TF over GST control) and the binding signal (CRX) was 1.17 fold enrichment (6-mer frequency, TF over GST control). For the same sequence, the binding signal (ETV1) was 1.34 fold enrichment (6-mer frequency, TF over GST control).
